Data taken from PubChem BioAssay (NCI).
This is part of a sample that, as a whole, favours compounds with a hit. Of some 79,000 tested, about 15% had one in any assay. Unmarked numbers belong to inactive results. The source made the active and inactive calls. Cut-off read from the data, not from the text of the source: active = growth inhibition above about 70%; inactive = the rest.

Key:
[1] = NCI Yeast Anticancer Drug Screen. Data for the wt1 strain (AID 149);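 note: 0% = growth of vehicle-treated wt1 cultures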; settings: S. cerevisiae wt1 strain (SPY 50644) growth inhibition, active compounds read high
In short: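 Compounds are added to wt1 yeast cultures. Growth is then measured. Inhibition is expressed relative to vehicle-treated controls.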

[2] = NCI Yeast Anticancer Drug Screen. Data for the rad50EPP+ strain (AID 151);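 note: 0% = growth of vehicle-treated control cultures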; settings: S. cerevisiae rad50 mutant strain, active compounds read high
In short: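 Measured: growth inhibition of rad50EPP+ yeast. Reference: vehicle-treated controls. Screen uses strains with defined genetic alterations in DNA damage repair or cell cycle control.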

[3] = NCI Yeast Anticancer Drug Screen. Data for the rad50 strain (AID 155);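 note: 0% = growth of vehicle-only cultures of the same strain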; settings: S. cerevisiae rad50 strain growth inhibition, active compounds read high
In short: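 Inhibition values express reduced yeast growth in compound-treated cultures relative to vehicle-treated controls.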

[4] = NCI Yeast Anticancer Drug Screen. Data for the mec2-1 strain (AID 157); settings: S. cerevisiae mec2-1 strain, active compounds read high
In short: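 Compounds were applied to mec2-1 yeast cells. Their growth was then compared with that of vehicle-treated cultures to give growth inhibition.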

[5] = NCI Yeast Anticancer Drug Screen. Data for the rad14 strain (AID 159);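 note: 0% = growth of vehicle-treated control cultures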; settings: S. cerevisiae rad14 strain growth inhibition, active compounds read high
In short: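 A mutant yeast strain defective in DNA damage repair is treated with compound; inhibition of its growth is scored against untreated, vehicle-exposed cultures.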

[6] = NCI Yeast Anticancer Drug Screen. Data for the sgs1 mgt1 strain (AID 161);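 note: 0% = growth of cultures given vehicle only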; settings: S. cerevisiae sgs1 mgt1 strain, active compounds read high
In short: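 This yeast growth screen uses a strain with defined DNA-repair lesions; compound-treated growth is compared with vehicle-treated growth.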

[7] = NCI Yeast Anticancer Drug Screen. Data for the CLN2oe strain (AID 163);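 note: 0% = growth of vehicle-only control cultures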; settings: S. cerevisiae CLN2oe strain, active compounds read high
In short: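 Cells of an engineered yeast line with disturbed cell-cycle regulation are treated with compound. Inhibition of growth is then calculated relative to the vehicle-treated reference.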

[8] = NCI Yeast Anticancer Drug Screen. Data for the cln2 rad14 strain (AID 165);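 note: 0% = growth equal to vehicle treated cultures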; settings: S. cerevisiae cln2 rad14 strain, active compounds read high
In short: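 Strain: cln2 rad14 yeast, altered in cell cycle control and DNA damage repair. Read-out: growth inhibition vs vehicle.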

[9] = NCI Yeast Anticancer Drug Screen. Data for the bub3 strain (AID 167); settings: S. cerevisiae bub3 mutant strain, active compounds read high
In short: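 Steps: expose the mutant yeast strain to compound; grow alongside vehicle-treated cultures; measure growth; express inhibition against the vehicle cultures.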

[10] = NCI Yeast Anticancer Drug Screen. Data for the mlh1 strain (AID 171);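 note: 0% = growth of vehicle-treated control cultures of the same strain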; settings: S. cerevisiae mlh1 strain growth inhibition, active compounds read high
In short: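 Test agents were incubated with yeast bearing a defined DNA damage repair or cell cycle control alteration; values are growth inhibition normalised to vehicle-treated cultures.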

[11] = NCI Yeast Anticancer Drug Screen. Data for the sgs1 strain (AID 173);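 note: 0% = growth of vehicle-only control cultures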; settings: S. cerevisiae sgs1 mutant, active compounds read high
In short: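 Strain with an altered DNA repair or cell cycle pathway exposed to compound. Growth then measured. Value = inhibition versus vehicle control.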

[12] = NCI Yeast Anticancer Drug Screen. Data for the mlh1 rad18 strain (AID 175); settings: S. cerevisiae mlh1 rad18 strain growth inhibition, active compounds read high
In short: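 A repair-deficient yeast strain is exposed to test compound, and growth is scored relative to vehicle-treated controls.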

[13] = NCI Yeast Anticancer Drug Screen. Data for the rad18 strain (AID 177); settings: S. cerevisiae rad18 mutant growth inhibition, active compounds read high
In short: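 DNA-repair-defective yeast; compound treatment; growth inhibition scored against vehicle.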

[14] = at 5.0 µM (retest, dose inferred, filed as 0.5)
[15] = at 50.0 µM (retest, dose inferred, filed as 5.0)

Cc1c2cc[n+](CCN3CCCCC3)cc2c(C)c2c1[nH]c1ccc(O)cc12
growth inhibition ([1]; at 1.2 µM): 2%
growth inhibition ([1]; at 3.7 µM): 2%
growth inhibition ([1]; at 11.0 µM): 5%
growth inhibition ([1]; at 33.0 µM): 6%
growth inhibition ([1]; at 100.0 µM): 29%
growth inhibition ([2]; at 1.2 µM): 4%
growth inhibition ([2]; at 3.7 µM): 16%
growth inhibition ([2]; at 11.0 µM): 62%
growth inhibition ([2]; at 33.0 µM): 89% (active)
growth inhibition ([2]; at 100.0 µM): 96% (active)
growth inhibition ([3]; at 1.2 µM): 17%
growth inhibition ([3]; at 3.7 µM): 47%
growth inhibition [3, 14]: 36%
growth inhibition ([3]; at 11.0 µM): 74% (active)
growth inhibition ([3]; at 33.0 µM): 91% (active)
growth inhibition [3, 15]: 97% (active)
growth inhibition ([3]; at 50.0 µM): 97.8% (active)
growth inhibition ([3]; at 100.0 µM): 98% (active)
growth inhibition ([4]; at 1.2 µM): -2%
growth inhibition ([4]; at 3.7 µM): 3%
growth inhibition [4, 14]: 25%
growth inhibition ([4]; at 11.0 µM): 5%
growth inhibition ([4]; at 33.0 µM): 15%
growth inhibition [4, 15]: 4%
growth inhibition ([4]; at 50.0 µM): 57.5%
growth inhibition ([4]; at 100.0 µM): 98% (active)
growth inhibition ([5]; at 1.2 µM): 1%
growth inhibition ([5]; at 3.7 µM): 12%
growth inhibition ([5]; at 11.0 µM): 1%
growth inhibition ([5]; at 33.0 µM): 14%
growth inhibition ([5]; at 100.0 µM): 93% (active)
growth inhibition [6, 14]: 2%
growth inhibition [6, 15]: 38%
growth inhibition ([6]; at 50.0 µM): 89.2% (active)
growth inhibition ([7]; at 1.2 µM): -3%
growth inhibition ([7]; at 3.7 µM): -3%
growth inhibition ([7]; at 11.0 µM): -3%
growth inhibition ([7]; at 33.0 µM): 4%
growth inhibition ([7]; at 100.0 µM): 72% (active)
growth inhibition [8, 14]: 5%
growth inhibition [8, 15]: 6%
growth inhibition ([8]; at 50.0 µM): 30.1%
growth inhibition ([9]; at 1.2 µM): -20%
growth inhibition ([9]; at 3.7 µM): 5%
growth inhibition [9, 14]: 16%
growth inhibition ([9]; at 11.0 µM): -4%
growth inhibition ([9]; at 33.0 µM): -5%
growth inhibition [9, 15]: 28%
growth inhibition ([9]; at 50.0 µM): 90.5% (active)
growth inhibition ([9]; at 100.0 µM): 97% (active)
growth inhibition ([10]; at 1.2 µM): -5%
growth inhibition ([10]; at 3.7 µM): -4%
growth inhibition ([10]; at 11.0 µM): 0%
growth inhibition ([10]; at 33.0 µM): 8%
growth inhibition ([10]; at 100.0 µM): 97% (active)
growth inhibition ([11]; at 1.2 µM): -1%
growth inhibition ([11]; at 3.7 µM): -2%
growth inhibition ([11]; at 11.0 µM): 1%
growth inhibition ([11]; at 33.0 µM): 12%
growth inhibition ([11]; at 100.0 µM): 94% (active)
growth inhibition [12, 14]: 3%
growth inhibition [12, 15]: 25%
growth inhibition ([12]; at 50.0 µM): 81.8% (active)
growth inhibition ([13]; at 1.2 µM): -2%
growth inhibition ([13]; at 3.7 µM): -5%
growth inhibition ([13]; at 11.0 µM): -4%
growth inhibition ([13]; at 33.0 µM): -4%
growth inhibition ([13]; at 100.0 µM): 41%
